Experimental data reported in PubChem BioAssay.

System: Human papillomavirus type 1a protein E7 (residues 44-93)
Assay: HPV1a E7 fragment binders on microarrays, primary screen, biochemical, small-molecule microarray, residues 44-93, 635 nm fluorescence (AID 1108);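 also: E7 fragment applied at 1 µg/mL in TBST for 1 h at 4 C; score combines spot fluorescence with its signal to noise ratio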
Details: small-molecule microarray binding, fluorescence 635 nm; higher = more signal

| SMILES | composite z-score |
| --- | --- |
| CCOC(=O)C[C@H]1[C@H](OC(=O)c2ccccc2-c2ccccc2)[C@@H](NC(=O)c2ccc(-c3ccccc3)cc2)c2cc(OCCCO)ccc2N1C(=O)c1ccc2ccccc2n1 | 0.521 |
| C=CCC(OC(C)=O)[C@@H]1[C@@H](N(Cc2ccc(-c3ccccc3)cc2)C(=O)Cc2ccc(F)cc2)c2cc(OCCCO)ccc2N1C(=O)Cc1ccc(OC)cc1 (stereo not given in full) | -0.0218 |
| O=C(NCC(F)(F)F)[C@@H]1c2ccccc2C(=O)N(Cc2ccc(OC(F)(F)F)cc2)[C@H]1c1ccc(CO)cc1 | 1.4 |
| COC(=O)CCCCCCC(=O)Nc1ccc(NC(=O)CCCC[P+](c2ccccc2)(c2ccccc2)c2ccccc2)cc1 | -0.0924 |
| CCCCCCc1nc(C2CC2)cc2c1[Si](C(C)C)(C(C)C)OC2 | -1.03 |
| O=C1O[C@H](c2ccccc2)[C@H](c2ccccc2)N2[C@H]1[C@@H](C(=O)Nc1nc3ccccc3s1)[C@]1(C(=O)Nc3ccccc31)[C@H]2c1ccc(OCCO)cc1 | 1.36 |
| C=C(/C(=C/C[C@H](OC(=O)c1ccncc1)c1ccc(CO)o1)c1cc(C(=O)OC)ccc1OC)C(C)C | 1.31 |
| CN(C)C(=O)[C@@]1(CCS(=O)(=O)c2ccccc2)N=C(c2ccc(OCCCO)cc2)O[C@H]1c1ccccc1 | 1.46 |
| O=C1OCCC/C=C\[C@H]2OC34C=CCN(CCN5CCOCC5)C(=O)[C@H]3N(CCCCCCO)C(=O)[C@@H]4C12 (stereo not given in full) | -0.776 |
| O=C1C2C=CC(C(O)c3ccc(Br)cc3)N(Nc3ccccc3F)C2C(=O)N1c1ccccc1 (stereo not given) | 0.861 |
| CCCCC(=C=CC[C@@H](O)c1ccccc1OCCO)C[C@@H](O)COCc1ccccc1 | 0.0941 |
| O=C1O[C@@H](c2ccccc2)[C@@H](c2ccccc2)N2[C@@H](c3ccc(O)cc3)[C@]3(C(=O)Nc4ccc(C#CC5=CCCCC5)cc43)[C@@H](C(=O)NC[C@H](O)c3ccccc3)[C@H]12 | 1.4 |
| NC(=O)NCC#Cc1ccc2c(c1)[C@]1(C(=O)N2)[C@H](C(=O)NC[C@H](O)c2ccccc2)[C@H]2C(=O)O[C@H](c3ccccc3)[C@H](c3ccccc3)N2[C@@H]1c1ccc(OCCO)cc1 | 1.25 |
| CC(C)N1CC=CC23O[C@@H]4C=CCOC(=O)[C@@H]4[C@H]2C(=O)N(CCCO)[C@@H]3C1=O (stereo not given in full) | 1.49 |
| N#Cc1ccc(C(O)C2C=CC3C(=O)N(c4ccccc4)C(=O)C3N2Nc2ccccc2)cc1 (stereo not given) | 0.86 |
| CCCCN1CC=CC23O[C@@H]4/C=C\CCC(C)OC(=O)C4[C@H]2C(=O)N(C(CO)C(C)C)[C@@H]3C1=O (stereo not given in full) | -0.164 |
| C=CCN1Cc2ccccc2[C@H]2OC(c3ccc(OCCCO)cc3)=N[C@@]2(CC=C)C1=O | 1.46 |
| CC(CO)N1C(=O)[C@@H]2[C@H]3C(=O)OCC=C[C@H]3OC23C=CCN(CCN2CCOCC2)C(=O)[C@@H]13 (stereo not given in full) | -0.186 |

| SMILES | composite z-score |
| --- | --- |
| CCCCCCc1nc(-c2cc(C)c(OC)c(C)c2)c(C)c2c1[Si](C(C)C)(C(C)C)OC2 | -0.226 |
| C=C(COC)/C(=C/C[C@H](OC(=O)c1ccncc1)c1ccccc1OCCO)c1cnc2ccccc2c1 | 1.4 |
| CO[C@H]1O[C@H](CO)[C@@H](OC(=O)Nc2ccc3c(c2)OCO3)[C@H](OC(=O)c2cc3ccccc3[nH]2)[C@H]1OC(=O)c1cc2ccccc2[nH]1 | -0.343 |
| O=C1N(Cc2ccccc2)c2ccccc2[C@@H]2OC(c3ccc(OCCCO)cc3)=N[C@]12Cc1ccccc1 | 1.45 |
| CCOC(=O)c1ccc(NC(=O)O[C@H]2[C@H](OC(=O)Nc3ccc4c(c3)OCO4)[C@@H](OC(=O)Nc3ccc4c(c3)OCO4)[C@@H](OC)O[C@@H]2CO)cc1 | 1.27 |
| C=CCC(OC(C)=O)[C@@H]1[C@@H](N(Cc2cccc3ccccc23)C(=O)Cc2ccc(OC)cc2)c2cc(OCCCO)ccc2N1C(=O)c1ccc2ccccc2n1 (stereo not given in full) | 0.26 |
| COCCCNC(=O)[C@@]1(Cc2ccccc2CN=[N+]=[N-])N=C(c2ccc(OCCCO)cc2)O[C@H]1c1ccccc1 | 1.47 |
| COC(=O)[C@@]1(Cc2ccccc2)[C@H]2c3cc(C(=O)N(C)C)n(CCc4ccc(O)c(OC)c4)c3C[C@H]2CN1C(=O)c1ccccc1 | 0.351 |
| CN1C(=O)C2C=CC(C(O)COCc3ccccc3)N(N(c3ccccc3)c3ccccc3)C2C1=O (stereo not given) | 1.31 |
| CC(c1ccccc1)C(O)C1C=CC2C(=O)N(c3ccccc3)C(=O)C2N1Nc1ccc([N+](=O)[O-])cc1 (stereo not given) | 1.46 |
| [N-]=[N+]=NCc1ccccc1[C@H]1OC(c2ccc(OCCCO)cc2)=N[C@@]1(CCS(=O)(=O)c1ccccc1)C(=O)N1CCCCC1 | -0.695 |
| [N-]=[N+]=Nc1ccccc1C[C@]1(C(N)=O)N=C(c2ccc(OCCCO)cc2)O[C@H]1c1ccccc1N=[N+]=[N-] | 1.38 |
| COc1cc(CO)cc(I)c1O[C@H]1C=C(C(=O)NCCO)C[C@@H](NCc2ccc(F)cc2)[C@@H]1O | -1.08 |
| CCCC[C@@H]1C[C@H]1[C@@H](NC(=O)c1cccs1)c1ccc(C(F)(F)F)cc1 | -0.47 |
| COCCOC(=O)N1C(=O)[C@@]2(c3cc(C#CC4=CCCCC4)ccc31)[C@H](C(N)=O)[C@H]1C(=O)O[C@H](c3ccccc3)[C@H](c3ccccc3)N1[C@@H]2c1ccccc1OCCO | 0.22 |
| O=C1OCCC=C[C@H]2OC34C=CCN(Cn5nnc6ccccc65)C(=O)[C@H]3N(CCCCCCO)C(=O)[C@@H]4C12 (stereo not given in full) | -0.607 |
| Cc1ccc(S[C@]2(C(=O)O)CC(=O)N(Cc3cc(C(F)(F)F)cc(C(F)(F)F)c3)[C@@H]2c2ccc(CO)cc2)cc1 | -0.0234 |
